Laboratory results as given in the supplement of paper PMC7724964.

Legend:
Assay in all cases: phage ELISA signal ratio (GST-PRM binding over GST background); higher = stronger binding of peptide-phage to the PRM
[1] = biological target: T1, ARFGEF2 639-829 Sec7 (domain begin residue: 639, domain end residue: 829), Q9Y6D5
T1 chain: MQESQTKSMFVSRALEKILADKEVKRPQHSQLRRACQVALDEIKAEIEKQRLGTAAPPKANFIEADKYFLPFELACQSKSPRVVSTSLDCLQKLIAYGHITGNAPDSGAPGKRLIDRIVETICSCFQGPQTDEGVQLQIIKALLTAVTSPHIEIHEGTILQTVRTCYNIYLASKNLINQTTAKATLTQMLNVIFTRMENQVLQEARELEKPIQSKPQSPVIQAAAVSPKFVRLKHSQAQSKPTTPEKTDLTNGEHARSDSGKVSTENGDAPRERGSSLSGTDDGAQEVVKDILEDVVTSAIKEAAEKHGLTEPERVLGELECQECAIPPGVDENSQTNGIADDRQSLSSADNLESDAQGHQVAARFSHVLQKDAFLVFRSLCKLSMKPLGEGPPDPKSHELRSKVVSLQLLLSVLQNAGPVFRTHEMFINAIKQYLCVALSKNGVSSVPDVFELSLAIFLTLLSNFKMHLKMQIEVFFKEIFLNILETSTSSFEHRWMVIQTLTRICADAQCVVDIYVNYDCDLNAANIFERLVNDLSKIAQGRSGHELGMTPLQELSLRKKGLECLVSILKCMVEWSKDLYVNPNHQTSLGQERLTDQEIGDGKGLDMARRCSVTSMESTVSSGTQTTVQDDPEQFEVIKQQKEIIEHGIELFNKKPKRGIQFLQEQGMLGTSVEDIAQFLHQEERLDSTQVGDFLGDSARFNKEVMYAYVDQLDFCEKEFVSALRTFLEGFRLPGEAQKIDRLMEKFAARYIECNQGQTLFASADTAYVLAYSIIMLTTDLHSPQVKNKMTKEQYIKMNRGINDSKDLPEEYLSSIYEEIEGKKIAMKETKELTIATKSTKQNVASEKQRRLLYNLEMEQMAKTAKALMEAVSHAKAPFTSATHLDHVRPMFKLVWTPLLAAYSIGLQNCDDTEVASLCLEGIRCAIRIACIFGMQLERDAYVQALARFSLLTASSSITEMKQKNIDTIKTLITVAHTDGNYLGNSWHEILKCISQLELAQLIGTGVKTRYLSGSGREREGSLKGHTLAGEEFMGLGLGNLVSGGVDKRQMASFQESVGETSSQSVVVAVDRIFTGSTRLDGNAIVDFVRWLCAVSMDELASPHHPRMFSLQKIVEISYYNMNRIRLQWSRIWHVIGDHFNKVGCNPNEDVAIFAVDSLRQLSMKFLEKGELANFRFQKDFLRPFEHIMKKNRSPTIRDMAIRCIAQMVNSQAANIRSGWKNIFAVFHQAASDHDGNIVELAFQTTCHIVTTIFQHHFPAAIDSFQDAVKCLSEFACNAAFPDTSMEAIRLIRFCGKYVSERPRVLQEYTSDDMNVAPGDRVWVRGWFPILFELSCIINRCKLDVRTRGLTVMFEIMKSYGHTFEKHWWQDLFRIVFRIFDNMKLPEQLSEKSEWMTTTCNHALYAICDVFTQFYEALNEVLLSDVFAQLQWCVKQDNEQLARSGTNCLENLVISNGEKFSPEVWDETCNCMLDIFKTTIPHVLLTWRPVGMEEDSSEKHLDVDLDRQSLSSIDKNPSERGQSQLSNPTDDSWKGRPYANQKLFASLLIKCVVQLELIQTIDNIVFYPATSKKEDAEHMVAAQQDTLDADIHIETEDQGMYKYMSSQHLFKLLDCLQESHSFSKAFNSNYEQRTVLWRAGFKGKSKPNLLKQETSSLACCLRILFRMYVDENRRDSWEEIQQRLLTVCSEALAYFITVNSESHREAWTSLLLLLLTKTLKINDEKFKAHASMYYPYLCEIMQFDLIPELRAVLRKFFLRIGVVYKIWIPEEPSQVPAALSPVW
Method: (§1)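 Phage-displayed random hexadecapeptides (Cys-free, flanked by invariant Gly linkers, fused to the M13 P8 major coat protein) were selected over 5 rounds against GST-fused human PRM domains. Individual clones from rounds 4-5 were tested by phage ELISA, and positive clones binding the target but not GST were sequenced. Values are the ELISA signal ratio of target over background (GST); the background signal is given separately.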

[2] = biological target: T2, ALDOA 1-364 Glycolytic (domain begin residue: 1, domain end residue: 364), P04075
T2 chain: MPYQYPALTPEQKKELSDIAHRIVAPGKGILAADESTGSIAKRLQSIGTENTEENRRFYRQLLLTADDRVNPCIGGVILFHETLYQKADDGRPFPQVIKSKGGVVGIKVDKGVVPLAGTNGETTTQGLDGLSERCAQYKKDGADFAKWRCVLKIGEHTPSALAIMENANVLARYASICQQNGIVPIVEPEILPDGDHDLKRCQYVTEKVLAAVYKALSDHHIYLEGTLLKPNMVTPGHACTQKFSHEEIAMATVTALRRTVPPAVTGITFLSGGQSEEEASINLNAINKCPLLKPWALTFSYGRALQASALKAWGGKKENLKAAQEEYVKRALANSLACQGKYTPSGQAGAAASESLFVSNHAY
Method: as §1

[3] = biological target: T3, ARID4A 568-634 Tudor-knot (domain begin residue: 568, domain end residue: 634), P29374
T3 chain: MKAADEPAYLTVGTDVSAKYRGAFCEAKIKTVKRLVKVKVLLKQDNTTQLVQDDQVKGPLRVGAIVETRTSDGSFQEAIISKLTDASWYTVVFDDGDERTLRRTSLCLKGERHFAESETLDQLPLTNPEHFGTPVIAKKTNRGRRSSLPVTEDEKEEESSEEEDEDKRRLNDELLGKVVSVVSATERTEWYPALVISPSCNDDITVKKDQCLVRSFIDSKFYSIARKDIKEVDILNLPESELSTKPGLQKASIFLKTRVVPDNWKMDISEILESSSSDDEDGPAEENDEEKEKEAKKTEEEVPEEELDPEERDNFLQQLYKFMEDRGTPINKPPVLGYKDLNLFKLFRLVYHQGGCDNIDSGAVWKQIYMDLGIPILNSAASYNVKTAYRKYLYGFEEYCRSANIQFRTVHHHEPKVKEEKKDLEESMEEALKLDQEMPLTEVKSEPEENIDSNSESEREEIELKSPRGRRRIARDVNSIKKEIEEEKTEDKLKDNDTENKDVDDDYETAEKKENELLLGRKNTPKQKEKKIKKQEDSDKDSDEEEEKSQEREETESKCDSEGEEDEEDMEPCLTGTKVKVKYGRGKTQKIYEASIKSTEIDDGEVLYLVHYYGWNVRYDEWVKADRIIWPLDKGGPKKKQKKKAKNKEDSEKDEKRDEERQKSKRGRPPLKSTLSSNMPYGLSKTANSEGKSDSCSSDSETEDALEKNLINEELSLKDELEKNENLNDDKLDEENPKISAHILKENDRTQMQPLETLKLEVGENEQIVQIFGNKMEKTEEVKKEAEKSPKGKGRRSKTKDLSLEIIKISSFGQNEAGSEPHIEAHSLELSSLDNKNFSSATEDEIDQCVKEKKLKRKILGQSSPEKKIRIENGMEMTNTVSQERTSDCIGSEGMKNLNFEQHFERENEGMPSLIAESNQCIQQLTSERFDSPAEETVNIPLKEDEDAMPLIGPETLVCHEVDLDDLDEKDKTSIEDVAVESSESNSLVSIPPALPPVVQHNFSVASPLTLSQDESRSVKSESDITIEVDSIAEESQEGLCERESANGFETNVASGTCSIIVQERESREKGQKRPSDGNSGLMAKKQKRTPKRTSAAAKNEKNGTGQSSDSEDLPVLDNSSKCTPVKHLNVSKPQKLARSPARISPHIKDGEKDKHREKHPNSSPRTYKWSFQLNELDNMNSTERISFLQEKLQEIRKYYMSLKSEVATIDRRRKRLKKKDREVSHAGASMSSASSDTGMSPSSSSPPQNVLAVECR
Method: as §1

[4] = biological target: T4, ZGPAT 120-268 zf-CCCH+TUDOR (domain begin residue: 120, domain end residue: 268), Q8N5A5
T4 chain: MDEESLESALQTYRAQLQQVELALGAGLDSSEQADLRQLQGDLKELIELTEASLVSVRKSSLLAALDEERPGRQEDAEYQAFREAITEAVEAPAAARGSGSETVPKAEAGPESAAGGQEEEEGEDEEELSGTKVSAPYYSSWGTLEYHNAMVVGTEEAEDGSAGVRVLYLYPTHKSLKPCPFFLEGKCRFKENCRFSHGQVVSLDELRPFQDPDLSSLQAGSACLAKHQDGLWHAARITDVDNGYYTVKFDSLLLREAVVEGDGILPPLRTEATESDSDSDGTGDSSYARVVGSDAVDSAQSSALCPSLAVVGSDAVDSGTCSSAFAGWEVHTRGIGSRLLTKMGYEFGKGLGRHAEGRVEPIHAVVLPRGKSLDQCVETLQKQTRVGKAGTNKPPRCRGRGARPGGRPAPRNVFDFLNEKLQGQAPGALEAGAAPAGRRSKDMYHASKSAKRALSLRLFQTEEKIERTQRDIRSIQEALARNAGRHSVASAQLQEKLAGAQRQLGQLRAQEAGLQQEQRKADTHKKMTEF
Method: as §1

NEGERLWAVLKLWHEE
phage ELISA signal ratio [1]: 18.6

EFLWDPVQEMHVMVNE
phage ELISA signal ratio [2]: 5.28

QQVVDMQQMWQQWIEI
phage ELISA signal ratio [3]: 4.93

PWDEIWEDMIEWPLPQ
phage ELISA signal ratio [3]: 9.72

WVYENGEWEWTFPPSA
phage ELISA signal ratio [2]: 17.8

DWWDMWAQGDILEIHS
phage ELISA signal ratio [3]: 11.5

MLHDGWLMPGMTHSVN
phage ELISA signal ratio [3]: 8.8 | phage ELISA signal ratio [4]: 4.63
